# Several values for one entry are separate records, joined by “and”; a condition that tells them apart may be missing. Identical values can stand only once. Out of some 190,000 compounds screened, about 810 (0.43%) were called active. Rule as the data show it: active = inhibition above about 50%; inactive = the rest. The entries come from a sample that favours actives as a whole.
# Molecular target: Mannose-6-phosphate isomerase (Homo sapiens) (UniProt P34949)
# Test: MPI enzyme activity inhibition – biochemical, fluorescence intensity, coupled assay, primary screen (AID 1209);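 also: plate controls were DMSO vehicle for no effect and wells lacking substrate for full effect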
# Details: purified PMI enzyme, at 20 µM, hits give high values
# Chain of Mannose-6-phosphate isomerase (Homo sapiens) (P34949 whole entry, looked up): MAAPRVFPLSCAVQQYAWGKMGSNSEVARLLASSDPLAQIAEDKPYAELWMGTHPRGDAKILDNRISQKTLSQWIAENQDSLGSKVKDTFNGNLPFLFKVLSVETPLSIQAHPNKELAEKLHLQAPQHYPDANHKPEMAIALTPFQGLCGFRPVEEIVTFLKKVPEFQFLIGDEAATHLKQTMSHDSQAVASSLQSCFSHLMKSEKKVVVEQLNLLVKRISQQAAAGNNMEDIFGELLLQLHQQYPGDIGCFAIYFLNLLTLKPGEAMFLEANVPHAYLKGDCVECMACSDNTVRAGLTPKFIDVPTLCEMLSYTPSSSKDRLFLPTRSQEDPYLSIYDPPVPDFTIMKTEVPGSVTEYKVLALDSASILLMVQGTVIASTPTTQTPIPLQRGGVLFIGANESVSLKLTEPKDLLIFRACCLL
row,Structure (SMILES),inhibition
1,C#CCOCCOCCOCCNc1nc(N2CCN(C(=O)[C@H]([C@@H](C)CC)n3cc(CCCN=C(N)N)nn3)CC2)nc(N2CCN(C(=O)[C@H](C)n3cc(CCCN=C(N)N)nn3)CC2)n1,-22.8% (inactive)
2,COc1ccc(NC(=O)COC(=O)C(CC(C)C)N2C(=O)C3CC=CCC3C2=O)cc1Cl (stereo not given),16.5% (inactive)
3,O=C(/C=C/c1ccc(Br)cc1)NC(=S)NNC(=O)c1ccco1,-1.2% (inactive)
4,COc1ccc(N(C)C(=S)Nc2ccc3nc(C)c(C)nc3c2)cc1,53.7% (active)
5,Nc1ccccc1NC1CCCCC1,64.3% (active)
6,O=C(O)[C@@H]1CSC2(CCSC2)N1 (stereo not given in full),-0.6% (inactive)
7,Cc1ccc(NC(=O)CSc2nnc(C)c(=O)n2N)cc1,-5.9% (inactive)
8,CCC1S/C(=N/C(=O)NC2CCCCC2)NC1=O (stereo not given),-8.6% (inactive)
9,Cc1c(Cc2ccc3c(c2)OCO3)sc(NC(=O)c2ccccc2)c1C(N)=O,-2.5% (inactive)
10,Cc1ccc(C)c(NC(=S)Nc2cccnc2)c1,-7% (inactive)
11,CCOc1cc(S(=O)(=O)N2CCCC2)ccc1Cl,-1.7% (inactive)
12,COc1cc(C(=O)ON=C2C=C(C)C(=O)C(C)=C2)cc(OC)c1OC,31.7% (inactive)
13,CC1(C)Cc2ccccc2C2=NNC(=O)C2=N1,84% (active)
14,COc1ccc(C[C@H]2CN3C(=NC[C@@H]3C(C)C)N2CCNC(=O)CCC2CCCCC2)cc1,7.4% (inactive)
15,COc1ccc(OC)c(N=c2ssnc2Cl)c1,88.1% (active)
16,Cc1nn(Cc2cccc(C(=O)NC3CCCCC3)c2)c(C)c1Cl,7.3% (inactive)
17,Cc1ccccc1N=Cc1c(O)n(-c2nccs2)c(=O)c2ccccc12,0.5% (inactive)
18,CCN(CC)CCOC(=O)c1c(C)oc2ccc(O)cc12,81.6% (active)
19,CC(=O)c1nnn(-c2ccc([N+](=O)[O-])cc2C)c1C,-15.2% (inactive)
20,COCCNC(=O)C(c1cccs1)N(C(=O)Cn1nnc2ccccc21)c1cccc(C(C)=O)c1 (stereo not given),-2.6% (inactive)
21,COc1cc(/C=C2\NC(=S)N(C)C2=O)ccc1O,-2.1% (inactive)
22,Cc1cccc2sc(N(CCCN(C)C)C(=O)c3cc4ccccc4oc3=O)nc12,11.8% (inactive)
23,Cn1c(=O)oc2cc(S(=O)(=O)N3CCC(C(=O)NCc4ccc(F)cc4)CC3)ccc21,4.5% (inactive)
24,COCC(C)NC(=O)NC1(C(F)(F)F)Oc2ccc(Cl)cc2O1 (stereo not given),22.8% (inactive)
25,CCOc1ccc(-c2nnc(-c3ccccc3)o2)cc1,-0.3% (inactive)

row,Structure (SMILES),inhibition
1,CC[N+](C)(CC)CC(O)COCC1COc2ccccc2O1 (stereo not given),19.8% (inactive)
2,O=C1c2ccccc2C(=O)N1CCSc1ncn[nH]1,-7.4% (inactive)
3,CC(/C=N/NC(=O)CSc1nc(C)cc(C)n1)=C\c1ccccc1,16.1% (inactive)
4,Cc1ccc(OC(=O)c2cccc(C(=O)Oc3ccc(C)cc3)n2)cc1,11.1% (inactive)
5,CCOC(=O)NC1(NCC(C)C)Oc2ccccc2O1,42.4% (inactive)
6,COc1cccc(NC(=O)Nc2ccc3nsnc3c2)c1,1.7% (inactive)
7,NS(=O)(=O)c1ccc(CCNC(=O)CSc2ncnc3ccccc23)cc1,7.5% (inactive)
8,O=C(c1ccc(OCC2CCCO2)cc1)N1CCc2ccccc2C1 (stereo not given),2.4% (inactive)
9,Cc1ccc(-c2nnc(N3CCN(c4ccccn4)CC3)c3ccccc23)cc1,10.5% (inactive)
10,COc1cccc(/C=N/N2CCOCC2)c1O,4.9% (inactive)
11,CN=c1scc(-c2ccccc2F)n1/N=C/c1ccc(O)c(O)c1O,70.6% (active)
12,Nc1nc2c(s1)CCc1c-2cnn1-c1ccccc1,86.9% (active)
13,CC1CCc2c(sc(NC(=O)COC(=O)C3CCCO3)c2C#N)C1 (stereo not given),-3.7% (inactive)
14,COC(=O)c1ccc(C(=O)OC)c(NC(=O)CN2CCCCC2)c1,4.7% (inactive)
15,Cc1ccc(C(=O)CC2(O)C(=O)N(C)c3ccccc32)s1 (stereo not given),8.1% (inactive)
16,Cc1ccc(NC(=O)CSc2nnc(C)c(=O)n2N)c(C)c1,76.6% (active)
17,Cc1nc2c(C(=O)NCc3ccccc3)c[nH]n2c(=O)c1Cl,12.3% (inactive)
18,Cc1cccc(N2C(=O)CC(SC(=Nc3ccccc3)Nc3ccccc3)C2=O)c1 (stereo not given),15.7% (inactive)
19,O=C(OCC1O[C@@H](OC(=O)c2cc(O)c(O)c(O)c2)[C@@H](OC(=O)c2cc(O)c(O)c(O)c2)[C@@H](OC(=O)c2cc(O)c(O)c(O)c2)[C@@H]1OC(=O)c1cc(O)c(O)c(O)c1)c1cc(O)c(O)c(O)c1 (stereo not given in full),57.2% (active)
20,COC(=O)C1=C(C(=O)OC)SC2(S1)C(C(=O)OC)=C(C(=O)OC)SC1=C2c2cccc(C)c2NC1(C)C,24.5% (inactive)
21,Cc1ccccc1N(CC(=O)Nc1ccccc1C(=O)NCc1ccco1)S(=O)(=O)c1ccccc1,-11.7% (inactive)
22,CCOC(=O)c1c2ccc(OCC(=O)NN)cc2n2ccccc12,81.3% (active)
23,N#C/C(=C\c1cccc(NC(=O)c2ccccc2Cl)c1)C(=O)NCCc1ccccc1,10.1% (inactive)
24,COCCN=c1scc(-c2ccccc2)n1/N=C/c1c[nH]c2ccccc12,25.3% (inactive)
25,N#Cc1cc(N)ccc1Sc1ccccc1,4.7% (inactive)

row,Structure (SMILES),inhibition
1,CCOC(=O)c1ccc(N/C(=N\S(=O)(=O)c2ccccc2C)c2ccccc2)cc1,10.9% (inactive)
2,COc1ccc(NC(=S)Nc2ccc3nsnc3c2)cc1,64.2% (active)
3,Cc1ccsc1/C=C/C(=O)O,-2.7% (inactive)
4,Cn1c(C(C(=O)NCC2CCCO2)N(CCc2ccccc2)C(=O)Cn2nnc3ccccc32)nc2ccccc21 (stereo not given),2.6% (inactive)
5,CC(C)Oc1ccc2c(=O)c(-c3ccccc3)coc2c1,0.6% (inactive) and 7.3% (inactive)
6,CCOC(=O)c1sc(=S)n(-c2ccccc2)c1N,-2.1% (inactive)
7,Cc1ccc(C(=O)N/N=C\c2ccccc2[N+](=O)[O-])cn1,-13.1% (inactive)
8,COc1cc(C(=O)NNC(=S)Nc2ccc(S(N)(=O)=O)cc2)cc(OC)c1OC,56.6% (active)
9,NC(N)=N/N=C/c1ccc(Br)cc1,-2.5% (inactive)
10,CCn1c(COc2c(C)cccc2C)nnc1SCC(=O)N1CCN(c2ccccc2)CC1,8.2% (inactive)
11,CCOC(=O)Cc1csc(NC(=O)c2cc(=O)c3ccccc3o2)n1,-7.8% (inactive)
12,O=C(O)c1ccc(Nc2ncnc3c2cnn3Cc2ccccc2)cc1,7.1% (inactive)
13,CC(C)CCNC(=O)Cc1ccc(Nc2nc(=S)[nH]c3ccccc23)cc1,51.6% (active)
14,Cc1cc(C)n(-c2ccc(C(=O)Nc3cccc(S(=O)(=O)N(C)C)c3)cc2)n1,5.5% (inactive)
15,O=C(Nc1nc(-c2ccccc2)cs1)C1COc2ccccc2O1 (stereo not given),9.1% (inactive)
16,O=[N+]([O-])c1cc(CN2CCCC2)c2cccnc2c1O,5% (inactive)
17,O=C(COc1ccccc1C(=O)N/N=C\c1ccc(O)c(O)c1)N/N=C/c1ccc(O)c(O)c1,60.6% (active)
18,Cc1ccc(Oc2ccc(NC(=O)c3ccco3)cc2)cc1,6.1% (inactive)
19,CCOC(=O)c1cnc(/N=C/N(C)C)s1,2.3% (inactive)
20,Oc1ccc(-c2cn3c(n2)SCC3)cc1O,59.5% (active)
21,CCN(CC)c1ccc(/C=C2\NC(=O)NC2=O)cc1,9.7% (inactive)
22,Cn1cc2ccc(N)cc2n1,72.9% (active)
23,Cc1noc(C)c1COC(=O)CNC(=O)c1ccc(Cl)cc1,-4.1% (inactive)
24,Nc1nonc1-c1noc(N2CCCCC2)n1,6% (inactive)
25,CN(C)/C=N/c1ncc(C(=O)c2ccc(Cl)cc2)s1,0.8% (inactive)

row,Structure (SMILES),inhibition
1,Fc1ccc2nc(N3CCCC3)sc2c1,8.5% (inactive)
2,COc1cc(/C=N/Nc2nc(N3CCCC3)nc(N3CCCC3)n2)ccc1O,7.9% (inactive)
3,Cc1ccc(N=C2NC(=O)c3cc([N+](=O)[O-])ccc32)cc1,14.1% (inactive)
4,COc1ccc2sc(/C=C/c3ccccc3O)[n+](C)c2c1,4.3% (inactive)
5,CCOc1ccccc1NC(=O)c1ccc(NC(=O)c2ccco2)cc1,-12.3% (inactive)
6,CSc1cccc(NC(=O)/C=C/c2ccccc2)c1,10.8% (inactive)
7,C=CCn1c(=S)[nH]c2ccccc2c1=O,1.8% (inactive)
8,COCCNC(=S)NCCc1ccc(Cl)cc1Cl,-1.5% (inactive)
9,O=[N+]([O-])c1cccnc1NCc1cccs1,-2.4% (inactive)
10,Cn1c(SCC(=O)N=Nc2c(O)[nH]c3ccccc23)nc2ccccc21,3.1% (inactive)
11,CCOC(=O)c1ccc(N=C2NC(=O)CS2)cc1,10.2% (inactive)
12,CCc1cccc(CC)c1-n1c(SCC(=O)c2c(N)n(C)c(=O)n(C)c2=O)nnc1-c1cccnc1,17.2% (inactive)
13,Cc1sc(NC(=O)COc2ccccc2)c(C#N)c1C,58.3% (active)
14,Cc1ccc(NCc2ccccc2O)c(C)c1,2.8% (inactive)
15,O=c1[nH]c2ccc(N=Cc3c(O)ccc4cc(Br)ccc34)cc2[nH]1,64.6% (active)
16,Nc1cc2nsnc2cc1Br,61% (active)
17,CCc1ccc(NC(=S)/N=C(\N)Nc2nc(C)c3cc(CC)ccc3n2)cc1,11.4% (inactive)
18,COc1ccc(OC)c(N=C(N)N=C(N)N)c1,2.9% (inactive)
19,COc1ccc2c(c1)-c1nc(/N=C/c3ccc(O)cc3)sc1CC2,80.2% (active)
20,CC1=NC(C(F)(F)F)(C(F)(F)F)C2=C(CC(C)(C)CC2=O)N1Cc1ccco1,6% (inactive)
21,C[n+]1ccccc1C1CCCC/C1=N\Nc1ccc([N+](=O)[O-])cc1[N+](=O)[O-] (stereo not given),-5.6% (inactive)
22,Cc1ccc(S(=O)(=O)Nc2cnc3ccccc3c2)cc1,3.8% (inactive)
23,CCOC(=O)c1c2ccc(OCC(=O)N/N=C/c3ccc(Cl)cc3)cc2n2ccccc12,33.2% (inactive)
24,O=C(CCN1CCCCC1)c1ccc2c(c1)OCCO2,36.1% (inactive)
25,N#Cc1c(N2CCCC(O)C2)nc(N)c2c(N)nc3c(c12)CC(=O)N3C12CC3CC(CC(C3)C1)C2 (stereo not given),64.7% (active)
